Assay results from PubChem BioAssay (NCI).
The panel holds about 83,000 compounds, 20% with a hit somewhere; the sample as a whole holds those more often.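 48-hour exposure, single concentration, 96-well plates; percent growth endpoint where 0 means no net growth. Active: below 10.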 Unmarked numbers belong to inactive results. Activity calls are given as the source filed them.

system: SF-295 CNS; experiment: NCI-60 one-dose screen, 48 h (100 = growth as untreated, 0 = no growth, -100 = all killed); settings: 10 µM

SMILES | growth
CC(C)=CCc1cc(O)cc2c1OC(C=C(C)C)C1=C2C(=O)C2=C(NCCS2(=O)=O)C1=O (stereo not given) | 45.9%
Clc1ccc(Nc2ccnc(NCCNc3ccnc4cc(Cl)ccc34)n2)cc1 | -58.9% (active)
COc1cc(-c2nc(-c3nnc(-c4ccc(F)c(Cl)c4)o3)c3ccccn23)cc(OC)c1OC | 37.3%
COc1ccc(-c2nc3ccccn3c2-c2nnc(-c3cc(OC)c(OC)c(OC)c3)o2)cc1 | 64.9%
CN1CCC(CNc2cc(C3(C(=O)Nc4cc(C(=O)Nc5ccc(Cl)c(C(F)(F)F)c5)ccc4F)CC3)ncn2)CC1 | -54.4% (active)
CN1CCC2(CC1)NC(=O)c1c(c3ccc(Cl)c(Cl)c3n1C)C2C#N (stereo not given) | 94.9%
COc1ccc(-c2nc3ncccn3c2-c2nnc(-c3ccsc3C)o2)cc1 | 80.3%
COc1ccc2c(c1)/C(=C\c1c[nH]c3ccc(OC)cc13)C(=O)N2 | 74%
O=C(Nc1cccc(Br)c1)c1cc(=O)[nH]c2ccccc12 | 112%
NC(=O)CC1(c2ccccc2)CCCCC1 | 103%
COC(=O)C(=C\c1ccc2c(c1)OCO2)/C(=C/c1ccc2c(c1)OCO2)C(=O)OC | 95.3%
Fc1ccc(-c2nnc(-c3c(-c4ccc(F)cc4)nc4ccccn34)o2)cc1 | 88.7%
COc1ccc(Nc2cc(C)nc(NCCCNc3ccnc4cc(Cl)ccc34)n2)cc1 | -78.8% (active)
COc1cc(-c2nnc(-c3c(-c4ccc(F)cc4)nc4ccccn34)o2)cc(OC)c1OC | 74.6%
CCN(CC)CCNc1ccc(CO)c2oc3cc(Cl)ccc3c(=O)c12 | 97.9%
CC(C)=CCc1cc(O)cc2c1OC(C=C(C)C)C1=C2C(=O)C2=C(C1=O)S(=O)(=O)CCN2 (stereo not given) | 85.5%
Cc1cc(Nc2ccc(Cl)cc2)nc(NCCCNc2ccnc3cc(Cl)ccc23)n1 | -68.2% (active)
CC12O[C@H](C[C@@H](OC(=O)c3ccccc3)[C@H]1O)n1c3ccccc3c3c4c(c5c6ccccc6n2c5c31)C(=O)NC4=O | 45.8%
Cc1ccc(C(=O)Nc2cccc(F)c2)cc1NC(=O)C1(c2ncnc3[nH]ccc23)CC1 | 89.3%
COc1cc(-c2nc(-c3nnc(-c4ccccc4Cl)o3)c3ccccn23)cc(OC)c1OC | 77.9%
COc1ccc(Nc2ccnc(NCCNc3ccnc4cc(Cl)ccc34)n2)cc1 | 46.1%
COc1cc(Nc2ccnc(NCCNc3ccnc4cc(Cl)ccc34)n2)cc(OC)c1 | 39.9%
O=C(Nc1nc2ccc(F)cc2s1)c1cc(-c2ccc(F)cc2)n2nc(-c3ccccc3)cc2n1 | 94.8%
CC12O[C@H](C[C@@H](O)[C@H]1O)n1c3ccccc3c3c4c(c5c6ccccc6n2c5c31)C(=O)N(CCCN)C4=O | 51%
COc1ccc(-c2nc3ncccn3c2-c2nnc(-c3ccc(F)cc3)o2)cc1 | 97.1%
